12-LOX inh: blocks human arachidonate 12S-lipoxygenase; P18054; purified 12hLO, xylenol orange hydroperoxide absorbance; Potency, µM (series often up to 108 µM), for inactives: at the highest dose activity change, negative = inhibition, hits mostly inhibitors; 580,000 compounds, 1.1% hits
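Purified human 12hLO at 150 nM in 25 mM Hepes, 0.01% Triton X-100, pH 7.0, preincubated 15 min at room temperature with compound. Reaction started with 40 uM arachidonic acid, 30 min at room temperature. Hydroperoxide measured by Fe-xylenol orange, 573/405 nm absorbance ratio.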
RORgamma inh: blocks mouse ROR gamma transcriptional activity; Drosophila S2 Gal4-RORgamma UAS-luciferase reporter, 20 h; Potency, µM (highest dose often 53.6 µM), without a hit: at the highest dose activity change, negative = inhibition, hits mostly inhibitors; 310,000 compounds, 5.4% hits; note: nearly all actives have a fitted effect of over 60% in size
Target sequence (P51450 whole entry, looked up, the tested form may be a part): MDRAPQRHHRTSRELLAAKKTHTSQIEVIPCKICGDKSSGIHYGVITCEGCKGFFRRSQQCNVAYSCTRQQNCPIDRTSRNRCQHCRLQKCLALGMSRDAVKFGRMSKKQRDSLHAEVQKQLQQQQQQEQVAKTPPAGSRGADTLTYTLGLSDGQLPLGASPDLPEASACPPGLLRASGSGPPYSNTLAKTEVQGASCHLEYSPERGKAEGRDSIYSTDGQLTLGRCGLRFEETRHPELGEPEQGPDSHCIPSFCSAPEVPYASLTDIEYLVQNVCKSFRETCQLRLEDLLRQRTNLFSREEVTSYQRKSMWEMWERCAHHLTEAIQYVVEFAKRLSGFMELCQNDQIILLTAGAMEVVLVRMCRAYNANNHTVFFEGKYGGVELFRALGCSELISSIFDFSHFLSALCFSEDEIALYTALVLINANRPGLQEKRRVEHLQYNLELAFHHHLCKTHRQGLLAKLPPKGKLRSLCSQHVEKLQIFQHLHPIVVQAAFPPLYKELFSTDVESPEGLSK
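Luciferase reporter read in Schneider cells carrying Gal4-RORγ (mouse) and UAS-Photinus luciferase; cells given compound 1 h before 700 uM copper sulfate induction, then incubated 20 h at ambient temperature.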
DT40 TDP1 CPT: DT40-hTDP1 cell growth loss with CPT; Potency, µM (highest dose often 46.2 µM), inactives show at the top dose activity change, negative = growth inhibition, hits mostly inhibitors; chicken DT40 Tdp1-/-;hTDP1 cells + 20 nM CPT, ATP luminescence, 48 h; AID 686979; 420,000 compounds, 12% hits; note: nearly all actives have a fitted effect of over 55% in size
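Cell growth measured by CellTiter-Glo luminescence after a minimum 48 h, 37 C compound exposure with 20 nM CPT in Tdp1-knockout DT40 cells stably expressing hTDP1, seeded 400/well; qHTS titration format.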
ELG1 repair inh: ELG1-dependent DNA repair inhibition. HEK293T ELG1-luciferase reporter, luminescence, 16 h; DNA damage induced by 5-fluorouridine. Potency, µM (doses to about 46.1 µM), for inactives: at the highest dose activity change, negative = inhibition, actives largely listed as inhibitors. 330,000 compounds, 2.3% hits. AID 504467; note: nearly all actives have a fitted effect of over 55% in size
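DMSO vehicle served as the neutral condition. Each well held 2,000 cells given 5-fluorouridine plus compound; after 16 hr at 37 °C/5% CO2, ONE-Glo was added and luciferase measured 30 min later.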
Gal4-VP16 FLuc: Gal4-VP16 reporter inhibition counter-screen | Drosophila S2 Gal4-VP16 UAS-luciferase, luminescence, 20 h | Potency, µM (series often up to 53.6 µM), without a hit: top-dose activity, negative = inhibition, hits mostly inhibitors | 310,000 compounds, 3.5% hits;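 note: Gal4-VP16 expression switched on by copper sulfate through the metallothionein promoter; nearly all actives have a fitted effect of over 50% in size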
DT40 TDP1 no CPT: qHTS for Inhibitors of human tyrosyl-DNA phosphodiesterase 1 (TDP1): qHTS in cells in absence of CPT. DT40 Tdp1-/- hTDP1 cells, no CPT, ATP luminescence, 48 h. Potency, µM (highest dose often 46.2 µM), inactives show at the top dose activity change, negative = growth inhibition, usual class: inhibitors. 420,000 compounds, 15% hits; note: nearly all actives have a fitted effect of over 55% in size
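Growth of hTDP1-complemented DT40 Tdp1-knockout cells is measured by ATP luminescence after at least 48 hr compound exposure at 37 °C, with DMSO substituting for the 20 nM CPT used in the parallel screen.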
Starred values were filed as active, the others as inactive; i = inactive; ? = inconclusive; . = no result shown; ! = not active in a repeat; [ ] = another dose, or the depositor's remark. In the library only some 15% were active in any assay of this set; here they are far more common. Calls come from the whole dose curve; as a rule, active = well fitted curve in the direction sought with a large enough effect; inconclusive = small, poorly fitted or top-dose-only effect, or another doubt; inactive = no such curve, though single readings can be large; an effect the other way counts as inactive or inconclusive. % is set by controls: 0 for no effect and ±100 for the full control effect; potency is the fitted concentration of half-maximal effect.

SMILES	12-LOX inh	RORgamma inh	DT40 TDP1 CPT	ELG1 repair inh	Gal4-VP16 FLuc	DT40 TDP1 no CPT
Cc1cccc(N(CC(=O)Nc2ccccc2C(F)(F)F)S(=O)(=O)c2ccccc2)c1C	11%	.	16µM*	.	.	15µM*
O=S(=O)(O)NCCCO	6%	.	.	.	.	.
CCCN(CCC)S(=O)(=O)c1ccc(C(=O)Nc2cccc(-c3nc4ccccc4[nH]3)c2)cc1	-20%	.	4.6µM*	.	.	4.6µM*
Cc1ccc(C(C=O)C=O)cc1	-26%	.	.	.	.	.
CC(C)(c1nnnn1-c1ccccc1)N1CCOCC1	4%	.	.	.	.	.
O=C(Nc1cccc(C(F)(F)F)c1)c1ccc(F)c(S(=O)(=O)N2CCc3ccccc3C2)c1	-14%	.	15µM*	.	.	13µM*
Cc1ccc(S(=O)(=O)Cc2ccc(C(=O)N3CCN(c4ccc(F)cc4)CC3)o2)cc1	-14%	24%	?	23µM*	3%	?
O=C(O)CSCC(=O)N1CCN(c2ccnc3cc(Cl)ccc23)CC1	.	-3%	3%	12%	4%	8%
CC(=O)N1CCCC2(C1)CN(C)c1ccc(C(=O)NC(C)C)cc12 (stereo not given)	2%[176 µM]	.	.	.	.	.
Cc1cc(=O)c2c(O)c3c(O)cc(=O)c4c3c3c(cc(O)c1c23)C(C)(C)C=4O	?	7.1µM*!	1µM*!	.	4µM*	0.73µM*
CC(C)n1nc(C(=O)NCc2ccc3c(c2)OCO3)c2ccccc2c1=O	?	22%	16µM*	-9%	-8%	21µM*
CC(C)c1ccc(N2C(=O)[C@@H]3C[C@@H](NC(=O)C4CCN(c5nccc(C(F)(F)F)n5)CC4)CCN3C2=O)cc1	2%	.	.	.	.	.
Cc1cccc(C(=O)Nc2c(C(=O)NCc3ccc(Cl)cc3)sc3nc(C)cc(C)c23)c1	-16%	.	16µM*	.	.	26µM*
Cc1cc(COc2ccc(C(=O)c3ccccc3)cc2)on1	2%	.	.	.	.	.
COC(=O)[C@@]12C[C@@H](CC(=O)NCc3cccc4ccccc34)C(=O)N(Cc3ccco3)C1=CCC(C)(C)C2	?	.	21µM*	.	.	?
CCCCCCN[C@H]1CCC2C3CC=C4C[C@@H](O)CC[C@]4(C)C3CC[C@@]21C (stereo not given in full)	?	.	16µM*	1%	.	?
O=C(O)/C=C/c1cc(Cl)ccc1OC(F)F	8%	.	.	.	.	.
COCCN(C(=O)COC(=O)CCC(=O)c1ccc(C)cc1)c1c(N)n(Cc2ccccc2)c(=O)[nH]c1=O	-1%	?	-9%	12%	1%	-17%
COc1cc(NC(=S)N2CCN(c3ccccn3)CC2)cc(OC)c1	14%	11µM*	-16%	-4%	?	-17%
COc1cccc(C(=O)C(=O)NC(C)(C)C)c1	-3%	.	.	.	.	.
O=C(CCc1ncc(-c2ccccc2)o1)NCc1ccc(C(=O)N2CCCC2)cc1	9%	.	.	.	.	.
c1nc(NC2CC2)c2cc(-c3ccoc3)ccc2n1	?	1%	?	.	-17%	-25%
NNC(=S)NCc1cccnc1	-20%	8.9µM*	?	1%	?	?
CCSc1ncc(Cl)c(C(=O)Nc2cccc(Cl)c2)n1	-2%	.	10µM*	.	.	?
COc1ccc(/C=C(/C#N)C(=O)OCc2c(Cl)cccc2Cl)cc1	50%	.	.	.	.	.
SMILES	12-LOX inh	RORgamma inh	DT40 TDP1 CPT	ELG1 repair inh	Gal4-VP16 FLuc	DT40 TDP1 no CPT
O=C(Nc1ccc(Br)cc1)c1cccc(S(=O)(=O)Nc2ccccn2)c1	1%	?	-17%	-22%	-9%	16µM*
CCOC(=O)C1CCC(CN(Cc2ccc(OC)cc2)S(=O)(=O)c2ccc(C)cc2)CC1 (stereo not given)	-16%	.	21µM*	.	.	13µM*
COc1cccc(CN2CCC2(C)C(=O)NCc2cccc(C(F)(F)F)c2)c1OC (stereo not given)	-1%	.	13µM*	.	.	13µM*
O=C1CCC(C(=O)NCCN2C(=O)S/C(=C\c3cccnc3)C2=O)=NN1	-18%	-32%	?	6%	-13%	-16%
CC(C)n1cnc2nc(CSc3ccc(NC(=O)c4cccc(F)c4)cc3)cc(=O)n21	-3%	.	.	.	.	.
CC(C)=C1C2CCC1C(C(=O)Nc1sc(C)c(-c3ccc(C(C)C)cc3)c1C(N)=O)C2C(=O)O (stereo not given)	?	11%	16µM*	?	?	16µM*
Cc1cc(=O)n(CC(=O)Nc2cccc(C(C)C)c2)c(N2CCOCC2)n1	26%	.	.	.	.	.
COC(=O)[C@@]1(Cc2ccc(OC)cc2)[C@@H]2[C@@H](CC(=O)[C@H]2CC(=O)C(=O)N2CCCC2)CN1C(=O)c1ccccc1	.	-16%	.	.	4%	.
COc1ccc(NC(=O)C2CCCN(c3ncnc4onc(C)c34)C2)cc1OC (stereo not given)	-9%	.	?	.	.	23µM*
COc1cccc(Nc2nc(C(N)Cc3ccccc3)cs2)n1 (stereo not given)	-10%	.	13µM*	.	.	16µM*
COCCNC(=O)COC(=O)c1cc(C)nc2ccccc12	-3%	.	.	.	.	.
COc1ccc2c(c1)c(CN1CCc3nn(C)c(=O)n3CC1)cn2C	24%	.	.	.	.	.
CCN(C(=O)COC(=O)c1ccc2[nH]c(C)c(C)c2c1)c1c(N)n(Cc2ccccc2)c(=O)[nH]c1=O	?	.	18µM*	.	.	-30%
CCn1c(C)[n+](Cc2ccccc2)c2ccc(C(=O)OC)cc21	?	-4%	2%	-29%	-3%	-25%
Cc1cc(C)n(-c2nc3ccccc3nc2NCc2ccc(F)cc2)n1	13%	.	.	.	.	.
C=CCNc1nnc(SCc2coc(-c3ccccc3)n2)s1	1%	.	.	.	.	.
COc1ccc(NC(=O)C(=O)NCCC2CCCCN2S(=O)(=O)c2ccc(F)cc2)cc1 (stereo not given)	0%	.	21µM*	?	.	10µM*
N#C/C(=C\c1c[nH]c2ccccc12)C(=O)NC1CCCC1	-4%	?	16µM*	?	17%	16µM*
CC1=C(C(=O)N2CCCCCC2)CC(CC(=O)NCCCN(C)C)C(=O)N1Cc1ccccc1 (stereo not given)	31%	.	5%	.	.	24%
N#CCCNS(=O)(=O)c1ccc(C(=O)OCCCOC(=O)c2ccc(S(=O)(=O)NCCC#N)cc2)cc1	i	11µM*	-6%	-2%	18µM*	0%
COc1ccc(F)cc1Nc1cnc2ccc(N(C)C)nn12	-2%[176 µM]	.	.	.	.	.
CN(C)c1ccc(/C=N/OC(=O)Nc2ccccc2Cl)cc1	42%	-42%	8.2µM*	?	-7%	15µM*
